Results from paper PMC7862700, “An all-to-all approach to the identification of sequence-specific readers for epigenetic DNA modifications on cytosine”.

How the values were obtained:
Assay in all cases: DAPPL (digital affinity profiling via proximity ligation, sequencing); 10 mM Tris-HCl pH 7.5, 50 mM NaCl, 1 mM DTT, 4% glycerol, room temperature, 30 min; GST-TFs on glutathione beads, 16-mer random dsDNA library, 0.1% formaldehyde crosslink after washing; high values mean tight binding
Conditions in all cases: protein: recombinant; tags: N-terminal GST; dsDNA, one strand shown
GABPA = biological target: T1, GABPA (Homo sapiens, UniProt Q06546 1-454)
T1 sequence: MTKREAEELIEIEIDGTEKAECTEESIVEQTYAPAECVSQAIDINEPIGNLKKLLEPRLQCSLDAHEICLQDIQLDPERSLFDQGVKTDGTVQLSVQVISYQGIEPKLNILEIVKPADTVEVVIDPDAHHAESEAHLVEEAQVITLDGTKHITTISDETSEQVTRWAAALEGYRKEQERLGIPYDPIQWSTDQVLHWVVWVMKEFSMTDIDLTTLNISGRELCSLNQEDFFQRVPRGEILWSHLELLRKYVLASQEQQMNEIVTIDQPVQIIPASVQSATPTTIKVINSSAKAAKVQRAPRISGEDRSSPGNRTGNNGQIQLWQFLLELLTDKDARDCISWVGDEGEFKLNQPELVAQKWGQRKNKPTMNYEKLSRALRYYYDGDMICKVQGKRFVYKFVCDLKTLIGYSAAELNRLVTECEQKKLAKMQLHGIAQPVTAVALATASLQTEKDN
In short: (§1)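 GST fusions of human transcription factors were expressed in yeast and captured with glutathione beads. Once given DNA barcodes and pooled alongside a tag-only sample, they were incubated for 30 min at room temperature with 200 nmole of a random double-stranded 16-mer DNA library in Tris/NaCl/DTT/glycerol buffer, then washed, crosslinked (0.1% formaldehyde), proximity-ligated, PCR-amplified and sequenced on an Illumina NextSeq500. The binding signal of each hexamer is its read frequency for a factor divided by its frequency for the tag-only sample.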

ERG = biological target: T2, ERG (Homo sapiens, UniProt P11308 1-479)
T2 sequence: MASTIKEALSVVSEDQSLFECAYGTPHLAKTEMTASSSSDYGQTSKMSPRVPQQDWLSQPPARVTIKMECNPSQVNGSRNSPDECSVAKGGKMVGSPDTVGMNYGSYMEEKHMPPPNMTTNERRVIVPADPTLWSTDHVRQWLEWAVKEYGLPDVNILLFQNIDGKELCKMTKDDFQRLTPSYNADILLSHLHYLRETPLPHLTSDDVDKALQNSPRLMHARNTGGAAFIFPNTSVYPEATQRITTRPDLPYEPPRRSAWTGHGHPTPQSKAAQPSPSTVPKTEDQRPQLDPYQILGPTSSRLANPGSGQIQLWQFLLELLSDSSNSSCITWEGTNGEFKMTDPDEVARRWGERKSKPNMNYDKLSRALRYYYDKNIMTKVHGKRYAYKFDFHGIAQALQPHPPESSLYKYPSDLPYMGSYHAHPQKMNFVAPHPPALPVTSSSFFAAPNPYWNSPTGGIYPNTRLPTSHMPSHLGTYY
In short: as §1

ELF1 = ELF1 (Homo sapiens, UniProt P32519 1-619)
ELF1, sequence (P32519 whole entry): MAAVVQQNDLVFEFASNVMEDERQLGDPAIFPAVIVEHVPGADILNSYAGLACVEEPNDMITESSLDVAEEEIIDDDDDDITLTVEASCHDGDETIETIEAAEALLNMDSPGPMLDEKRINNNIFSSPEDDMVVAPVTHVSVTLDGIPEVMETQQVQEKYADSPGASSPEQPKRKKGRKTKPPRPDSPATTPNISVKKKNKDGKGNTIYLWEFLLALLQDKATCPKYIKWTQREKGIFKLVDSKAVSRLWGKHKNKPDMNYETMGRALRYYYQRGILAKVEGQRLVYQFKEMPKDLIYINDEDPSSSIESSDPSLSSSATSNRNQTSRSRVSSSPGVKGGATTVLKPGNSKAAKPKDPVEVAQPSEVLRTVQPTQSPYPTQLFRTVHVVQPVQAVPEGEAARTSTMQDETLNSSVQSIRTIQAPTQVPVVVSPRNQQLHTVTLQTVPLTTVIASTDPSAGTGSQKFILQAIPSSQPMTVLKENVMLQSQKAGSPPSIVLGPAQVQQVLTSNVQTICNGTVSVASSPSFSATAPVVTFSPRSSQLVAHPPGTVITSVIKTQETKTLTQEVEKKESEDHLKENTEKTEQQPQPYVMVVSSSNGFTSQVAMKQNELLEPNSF
In short: as §1

ETV5 = ETV5 (Homo sapiens, UniProt P41161 1-510)
ETV5, sequence (P41161 whole entry): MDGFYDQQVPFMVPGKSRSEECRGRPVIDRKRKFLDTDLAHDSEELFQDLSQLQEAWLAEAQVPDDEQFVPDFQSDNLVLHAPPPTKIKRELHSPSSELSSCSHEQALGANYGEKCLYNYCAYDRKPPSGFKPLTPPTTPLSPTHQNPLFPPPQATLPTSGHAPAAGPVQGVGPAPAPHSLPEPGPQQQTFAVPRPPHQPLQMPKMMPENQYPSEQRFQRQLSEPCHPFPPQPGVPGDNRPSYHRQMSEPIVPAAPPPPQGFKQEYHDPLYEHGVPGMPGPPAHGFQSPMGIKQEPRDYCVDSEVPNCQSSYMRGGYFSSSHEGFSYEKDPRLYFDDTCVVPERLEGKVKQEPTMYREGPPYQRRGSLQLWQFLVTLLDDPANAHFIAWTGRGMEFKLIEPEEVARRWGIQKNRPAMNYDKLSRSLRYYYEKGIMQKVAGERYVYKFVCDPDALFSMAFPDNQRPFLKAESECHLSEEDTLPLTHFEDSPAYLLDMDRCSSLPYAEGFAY
In short: as §1

ELF4 = ELF4 (Homo sapiens, UniProt Q99607 1-663)
ELF4, sequence (Q99607 whole entry): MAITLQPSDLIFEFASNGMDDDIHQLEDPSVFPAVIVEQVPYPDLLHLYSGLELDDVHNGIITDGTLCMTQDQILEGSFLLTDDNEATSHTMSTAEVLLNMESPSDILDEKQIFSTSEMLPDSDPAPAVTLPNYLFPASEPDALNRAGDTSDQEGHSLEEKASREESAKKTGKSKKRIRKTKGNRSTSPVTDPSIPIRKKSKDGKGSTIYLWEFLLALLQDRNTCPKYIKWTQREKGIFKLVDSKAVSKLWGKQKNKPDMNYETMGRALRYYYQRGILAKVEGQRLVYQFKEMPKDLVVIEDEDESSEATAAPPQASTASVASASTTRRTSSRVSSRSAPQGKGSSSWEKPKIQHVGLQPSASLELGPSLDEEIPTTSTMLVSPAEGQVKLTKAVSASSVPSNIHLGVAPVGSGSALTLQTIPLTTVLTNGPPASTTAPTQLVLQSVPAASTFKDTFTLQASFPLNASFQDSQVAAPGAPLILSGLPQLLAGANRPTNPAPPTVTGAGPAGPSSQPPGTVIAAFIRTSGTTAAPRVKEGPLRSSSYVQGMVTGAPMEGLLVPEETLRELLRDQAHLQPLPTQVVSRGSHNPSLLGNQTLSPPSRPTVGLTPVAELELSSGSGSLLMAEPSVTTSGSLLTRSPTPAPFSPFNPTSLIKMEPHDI
In short: as §1

ELK4 = biological target: T3, ELK4 (Homo sapiens, UniProt P28324-2 1-405)
T3 sequence: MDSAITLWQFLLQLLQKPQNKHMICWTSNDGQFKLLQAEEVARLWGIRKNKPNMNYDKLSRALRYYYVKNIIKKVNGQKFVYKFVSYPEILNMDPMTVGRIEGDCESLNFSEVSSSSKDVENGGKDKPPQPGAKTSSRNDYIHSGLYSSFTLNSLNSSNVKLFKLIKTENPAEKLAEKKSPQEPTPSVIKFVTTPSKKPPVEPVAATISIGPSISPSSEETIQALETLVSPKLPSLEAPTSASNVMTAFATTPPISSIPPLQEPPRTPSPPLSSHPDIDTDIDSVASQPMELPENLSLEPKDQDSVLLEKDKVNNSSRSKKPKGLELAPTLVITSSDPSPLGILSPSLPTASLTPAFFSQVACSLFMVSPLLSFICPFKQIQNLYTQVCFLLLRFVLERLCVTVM
In short: as §1

ELK1 = biological target: T4, ELK1 (Homo sapiens, UniProt P19419 1-428)
T4 sequence: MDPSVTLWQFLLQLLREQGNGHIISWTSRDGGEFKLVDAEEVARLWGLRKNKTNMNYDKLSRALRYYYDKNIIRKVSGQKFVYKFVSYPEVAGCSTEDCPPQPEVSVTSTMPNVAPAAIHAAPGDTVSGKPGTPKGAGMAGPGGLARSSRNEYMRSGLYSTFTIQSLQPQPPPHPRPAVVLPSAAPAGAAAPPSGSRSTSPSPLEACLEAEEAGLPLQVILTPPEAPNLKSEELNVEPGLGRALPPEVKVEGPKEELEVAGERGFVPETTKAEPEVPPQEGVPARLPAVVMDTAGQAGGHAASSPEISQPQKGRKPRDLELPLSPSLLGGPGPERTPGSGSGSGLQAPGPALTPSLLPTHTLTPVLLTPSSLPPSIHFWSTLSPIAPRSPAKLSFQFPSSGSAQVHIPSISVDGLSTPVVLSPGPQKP
In short: as §1

ELK3 = biological target: T5, ELK3 (Homo sapiens, UniProt P41970 1-407)
T5 sequence: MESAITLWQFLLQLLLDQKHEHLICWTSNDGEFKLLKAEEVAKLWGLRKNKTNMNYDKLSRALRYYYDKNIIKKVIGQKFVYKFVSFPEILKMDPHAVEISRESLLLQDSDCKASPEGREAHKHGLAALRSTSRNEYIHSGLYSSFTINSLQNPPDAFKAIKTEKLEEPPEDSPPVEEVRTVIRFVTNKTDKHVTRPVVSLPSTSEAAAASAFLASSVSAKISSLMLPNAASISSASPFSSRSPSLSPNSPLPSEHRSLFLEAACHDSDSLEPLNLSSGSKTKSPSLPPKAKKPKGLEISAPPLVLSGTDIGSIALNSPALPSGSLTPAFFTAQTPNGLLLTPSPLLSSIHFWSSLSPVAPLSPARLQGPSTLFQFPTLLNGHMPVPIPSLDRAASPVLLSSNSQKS
In short: as §1

FEV = biological target: T6, FEV (Homo sapiens, UniProt Q99581 1-238)
T6 sequence: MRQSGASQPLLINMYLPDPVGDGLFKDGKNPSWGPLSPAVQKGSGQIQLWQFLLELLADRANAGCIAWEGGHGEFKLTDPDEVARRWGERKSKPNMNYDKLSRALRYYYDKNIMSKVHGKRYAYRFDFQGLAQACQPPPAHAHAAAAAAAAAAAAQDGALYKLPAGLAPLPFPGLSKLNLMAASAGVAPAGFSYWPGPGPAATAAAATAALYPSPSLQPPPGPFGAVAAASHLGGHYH
In short: as §1

ETV1 = ETV1 (Homo sapiens, UniProt P50549 1-477)
ETV1, sequence (P50549 whole entry): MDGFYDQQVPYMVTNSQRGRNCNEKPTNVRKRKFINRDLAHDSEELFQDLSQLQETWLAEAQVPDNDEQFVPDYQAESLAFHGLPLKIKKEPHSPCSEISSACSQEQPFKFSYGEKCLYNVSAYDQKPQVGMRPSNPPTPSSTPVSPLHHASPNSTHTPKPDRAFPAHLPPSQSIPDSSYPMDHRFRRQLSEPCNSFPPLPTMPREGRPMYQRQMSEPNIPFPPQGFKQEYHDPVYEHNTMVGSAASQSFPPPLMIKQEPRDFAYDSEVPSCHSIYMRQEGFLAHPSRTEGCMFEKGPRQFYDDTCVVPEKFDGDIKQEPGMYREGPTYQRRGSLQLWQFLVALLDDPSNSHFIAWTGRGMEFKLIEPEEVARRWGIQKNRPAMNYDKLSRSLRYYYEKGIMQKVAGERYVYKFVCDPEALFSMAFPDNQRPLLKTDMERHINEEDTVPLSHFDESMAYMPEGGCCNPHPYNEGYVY
In short: as §1

ETS2 = biological target: T7, ETS2 (Homo sapiens, UniProt P15036 1-469)
T7 sequence: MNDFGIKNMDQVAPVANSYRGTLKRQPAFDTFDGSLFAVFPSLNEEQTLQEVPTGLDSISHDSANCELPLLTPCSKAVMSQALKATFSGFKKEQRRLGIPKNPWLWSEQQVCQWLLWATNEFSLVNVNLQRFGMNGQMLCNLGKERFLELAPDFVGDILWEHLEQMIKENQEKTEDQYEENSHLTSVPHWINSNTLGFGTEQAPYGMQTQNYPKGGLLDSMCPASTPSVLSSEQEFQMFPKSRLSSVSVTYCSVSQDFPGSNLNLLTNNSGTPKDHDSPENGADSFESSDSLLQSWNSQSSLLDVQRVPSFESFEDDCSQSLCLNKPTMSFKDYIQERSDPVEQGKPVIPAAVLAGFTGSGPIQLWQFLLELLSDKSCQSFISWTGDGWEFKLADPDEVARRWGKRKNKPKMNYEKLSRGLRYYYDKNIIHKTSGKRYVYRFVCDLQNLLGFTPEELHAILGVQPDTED
In short: as §1

SPDEF = biological target: T8, SPDEF (Homo sapiens, UniProt O95238 1-335)
T8 sequence: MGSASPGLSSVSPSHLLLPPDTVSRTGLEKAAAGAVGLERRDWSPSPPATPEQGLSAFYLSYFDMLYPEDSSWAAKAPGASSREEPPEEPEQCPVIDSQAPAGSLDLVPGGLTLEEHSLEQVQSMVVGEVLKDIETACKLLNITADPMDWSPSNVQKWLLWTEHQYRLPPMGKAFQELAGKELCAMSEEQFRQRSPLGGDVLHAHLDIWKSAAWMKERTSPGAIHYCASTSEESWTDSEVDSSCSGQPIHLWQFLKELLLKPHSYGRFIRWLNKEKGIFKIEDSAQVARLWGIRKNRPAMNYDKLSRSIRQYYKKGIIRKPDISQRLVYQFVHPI
In short: as §1

ETV7 = biological target: T9, ETV7 (Homo sapiens, UniProt Q9Y603 1-341)
T9 sequence: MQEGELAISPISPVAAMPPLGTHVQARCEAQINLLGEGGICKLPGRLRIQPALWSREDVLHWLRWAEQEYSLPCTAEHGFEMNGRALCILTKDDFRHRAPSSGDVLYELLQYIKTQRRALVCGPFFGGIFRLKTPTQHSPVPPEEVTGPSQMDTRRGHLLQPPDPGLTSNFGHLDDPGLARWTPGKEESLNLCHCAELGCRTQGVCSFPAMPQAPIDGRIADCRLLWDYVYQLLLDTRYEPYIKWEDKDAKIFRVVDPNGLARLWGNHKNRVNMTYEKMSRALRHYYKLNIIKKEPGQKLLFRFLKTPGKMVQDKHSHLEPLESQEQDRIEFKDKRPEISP
In short: as §1

ETV3 = biological target: T10, ETV3 (Homo sapiens, UniProt P41162-2 1-143)
T10 sequence: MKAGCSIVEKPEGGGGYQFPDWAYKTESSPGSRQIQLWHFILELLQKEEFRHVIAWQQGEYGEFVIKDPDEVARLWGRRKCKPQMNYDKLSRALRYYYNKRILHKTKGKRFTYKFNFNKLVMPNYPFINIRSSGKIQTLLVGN
In short: as §1

ETV6 = ETV6 (Homo sapiens, UniProt P41212 1-452)
ETV6, sequence (P41212 whole entry): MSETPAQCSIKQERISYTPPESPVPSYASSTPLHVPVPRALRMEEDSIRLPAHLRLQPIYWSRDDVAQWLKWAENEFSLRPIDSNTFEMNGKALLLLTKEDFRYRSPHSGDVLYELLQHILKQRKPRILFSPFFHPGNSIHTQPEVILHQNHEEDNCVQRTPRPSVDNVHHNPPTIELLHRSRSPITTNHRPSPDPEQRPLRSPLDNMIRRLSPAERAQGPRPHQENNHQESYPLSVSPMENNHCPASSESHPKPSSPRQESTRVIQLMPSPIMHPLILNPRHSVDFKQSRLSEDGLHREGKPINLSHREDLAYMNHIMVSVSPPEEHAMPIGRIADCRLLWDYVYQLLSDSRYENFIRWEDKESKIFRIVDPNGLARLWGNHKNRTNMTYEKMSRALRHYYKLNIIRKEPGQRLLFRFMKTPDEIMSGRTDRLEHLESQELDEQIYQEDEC
In short: as §1

Sequence	binding signal (GABPA)	binding signal (ERG)	binding signal (ELF1)	binding signal (ETV5)	binding signal (ELF4)	binding signal (ELK4)	binding signal (ELK1)	binding signal (ELK3)	binding signal (FEV)	binding signal (ETV1)	binding signal (ETS2)	binding signal (SPDEF)	binding signal (ETV7)	binding signal (ETV3)	binding signal (ETV6)
ACGCTC	1.05 fold enrichment (6-mer frequency, TF over GST control)	1.01 fold enrichment (6-mer frequency, TF over GST control)	1.07 fold enrichment (6-mer frequency, TF over GST control)	1.01 fold enrichment (6-mer frequency, TF over GST control)	1.08 fold enrichment (6-mer frequency, TF over GST control)	1.01 fold enrichment (6-mer frequency, TF over GST control)									
GAAGCC	1 fold enrichment (6-mer frequency, TF over GST control)	1.08 fold enrichment (6-mer frequency, TF over GST control)		1.07 fold enrichment (6-mer frequency, TF over GST control)	1.04 fold enrichment (6-mer frequency, TF over GST control)	1.01 fold enrichment (6-mer frequency, TF over GST control)	1.06 fold enrichment (6-mer frequency, TF over GST control)	1.05 fold enrichment (6-mer frequency, TF over GST control)	1.05 fold enrichment (6-mer frequency, TF over GST control)	1.04 fold enrichment (6-mer frequency, TF over GST control)	1.01 fold enrichment (6-mer frequency, TF over GST control)	1.01 fold enrichment (6-mer frequency, TF over GST control)	1.12 fold enrichment (6-mer frequency, TF over GST control)	1 fold enrichment (6-mer frequency, TF over GST control)	1.09 fold enrichment (6-mer frequency, TF over GST control)
